# Assay outcomes from PubChem.
# The list is not random: actives were taken first. Their share in the collection is about 12%.
# m-calpain inh: inhibitors of pig calpain II. 220,000 compounds, 0.37% hits. inhibition, % at 16 µM. purified calpain II, fluorogenic peptide substrate, 30 min;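 active = inhibition above about 50%, limit read from the data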
# KCC2 mod: modulates chloride dependent transport by human KCC2; KCC2 cells, thallium flux FluoZin-2 fluorescence; B-score of Tl+ flux slope (higher = more flux/activation; lower = inhibition) at 10 µM; 190,000 compounds, 2.2% hits; AID 1456;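 active = thallium flux slope and its plate-corrected score both differing from the plate sample mean at a set confidence after two filtering rounds, in either direction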;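 also: slope of fluorescence scaled to starting intensity during 10 to 20 s after thallium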
# Target sequence (Q9H2X9 whole entry, looked up): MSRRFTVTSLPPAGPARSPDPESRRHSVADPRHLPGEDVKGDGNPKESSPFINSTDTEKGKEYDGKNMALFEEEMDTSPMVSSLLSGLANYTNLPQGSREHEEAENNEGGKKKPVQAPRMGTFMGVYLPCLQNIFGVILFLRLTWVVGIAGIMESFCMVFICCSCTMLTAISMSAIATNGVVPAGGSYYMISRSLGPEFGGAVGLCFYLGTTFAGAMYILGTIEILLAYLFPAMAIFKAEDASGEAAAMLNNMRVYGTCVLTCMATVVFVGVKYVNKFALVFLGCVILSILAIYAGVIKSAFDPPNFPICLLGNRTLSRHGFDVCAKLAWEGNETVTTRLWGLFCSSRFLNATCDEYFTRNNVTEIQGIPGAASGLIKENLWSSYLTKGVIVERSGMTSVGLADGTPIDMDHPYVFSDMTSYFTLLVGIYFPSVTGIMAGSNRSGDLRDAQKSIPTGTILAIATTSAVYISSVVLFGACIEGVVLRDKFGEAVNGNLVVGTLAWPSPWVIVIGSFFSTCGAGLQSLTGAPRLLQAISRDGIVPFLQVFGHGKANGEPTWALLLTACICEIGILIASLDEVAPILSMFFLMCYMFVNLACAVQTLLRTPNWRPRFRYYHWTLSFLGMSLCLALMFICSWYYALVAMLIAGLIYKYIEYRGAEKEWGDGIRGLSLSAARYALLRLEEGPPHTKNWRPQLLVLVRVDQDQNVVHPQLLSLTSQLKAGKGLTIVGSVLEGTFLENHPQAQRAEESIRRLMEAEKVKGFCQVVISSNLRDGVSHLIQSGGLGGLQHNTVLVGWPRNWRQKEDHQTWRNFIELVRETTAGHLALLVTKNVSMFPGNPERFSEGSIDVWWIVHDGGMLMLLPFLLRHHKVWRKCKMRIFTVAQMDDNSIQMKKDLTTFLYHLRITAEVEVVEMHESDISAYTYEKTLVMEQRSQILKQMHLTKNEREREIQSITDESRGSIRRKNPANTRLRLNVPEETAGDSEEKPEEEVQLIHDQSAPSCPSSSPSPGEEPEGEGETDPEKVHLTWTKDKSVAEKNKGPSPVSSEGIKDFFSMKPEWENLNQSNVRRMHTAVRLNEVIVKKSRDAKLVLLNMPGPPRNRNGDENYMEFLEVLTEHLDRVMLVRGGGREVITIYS
# Lmaj promast: reduces viability of Leishmania major promastigotes; resazurin fluorescence viability; inhibition, % at 10 µM; 200,000 compounds, 9% hits; AID 1063; in the data active = inhibition above about 50%;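 also: promastigotes grown with compound for 44 hours at 28 °C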
# WT yeast gro inh: growth inhibition of WT yeast, mitochondrial fusion screen; inhibition, % at 10 µM; mitochondrial fusion phenotypic screen, WT strain; 190,000 compounds, 2.1% hits; in the data active = inhibition above about 58%; tested in S. cerevisiae
# ROMK mod: modulators of human ROMK potassium channel | P48048 | Tet-inducible ROMK, thallium flux fluorescence; actives lie on both sides | B-score at 10 µM | 130,000 compounds, 2% hits | AID 1918;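 active = signal ratio slope over the read window, or its plate-corrected B-score, at least 3 SD from the plate mean, either direction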;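 also: B-score of the F/F0 ratio slope over 7 to 12 s after thallium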
# Numbers without * were called inactive; i = inactive; · = no result given.
SMILES,m-calpain inh,KCC2 mod,Lmaj promast,WT yeast gro inh,ROMK mod
COc1ccc(CN2CCNC(=O)C2CC(=O)NC2Cc3ccccc3C2)c(OC)c1 (stereo not drawn),6.9,·,-5.6,-15.5,0.117
Cc1ccc(NS(=O)(=O)c2cc3c4c(cccc4c2)C(=O)NC3=O)cc1C,14.6,-1.91,·,·,·
Cc1ccc(C(C(=O)NC2CCCC2)N(Cc2ccco2)C(=O)CCC(=O)Nc2cc(C)on2)cc1 (stereo not drawn),-6.9,-0.0421,82.5*,-20.1,·
O=C(COC(=O)c1ccc(S(=O)(=O)Nc2ccccc2)cc1)NCCN1C(=O)CSC1=O,4.8,0.969,-4.0,9.8,·
Cc1cc(C(F)(F)F)nn1Cc1n[nH]c(=S)n1Cc1ccccc1,-13.2,-0.224,0.7,1.9,0.359
COc1ccc(C(=O)NC2CCN(C(=S)Nc3ccc(C)cc3)CC2)cc1,1.4,-0.349,-2.9,-2.5,0.0461
COC(=O)c1ccc(N2CCCCC2)c(NS(=O)(=O)c2ccc(C)cc2)c1,-17.9,·,96.7*,52.5,-0.0684
COc1cc(CNCc2ccccn2)ccc1OCC(N)=O,-2.4,0.00787,-1.8,-5.2,0.0677
CCc1ccc(NC(=O)c2ccc(C3SCC(=O)N3CCc3ccccc3)cc2)cc1 (stereo not drawn),-8.5,0.976,92.9*,·,·
COc1cc(/C=C(/C#N)C(=O)NCCc2c[nH]c3ccccc23)ccc1OCc1ccccc1F,13.9,-0.234,-3.8,-3.4,0.632
CCOC(=O)c1cc([N+](=O)[O-])c([N+](=O)[O-])cc1NC(C)=O,-4.1,-2.67,70.6*,76.3*,-1.56
CCOC(=O)C1=C(N)n2c(s/c(=C\c3ccncc3)c2=O)=C(C(=O)OCC)C1c1ccncc1 (stereo not drawn),-94.9,·,51.5*,-12.0,0.161
C/C(N)=C(/C#N)C(=O)CSc1nc2cc(Cl)ccc2c(=O)n1Cc1ccco1,-65.4,·,-1.9,-12.8,-0.376
O=S(=O)(c1ccccc1)c1cnc(-c2ccccc2)nc1N1CCCCC1,10.4,-0.313,23.6,58.4*,0.162
CCOC(=O)N1CCN(C(=O)c2ccc3c(c2)sc2nc(-c4ccc(OC)cc4)cn23)CC1,-72.3,-0.715,98.3*,-4.7,·
Clc1cccc(CSC2=NCCCN2)c1,-11.2,-1.32,60.0*,-0.5,-0.0888
CC(=O)Nc1ccc(S(=O)(=O)N2CCN(CCN3CCOCC3)CC2)cc1Cl,-9.6,1,·,·,0.647
Cc1onc(-c2c(F)cccc2Cl)c1C(=O)OCC(=O)NC(c1ccccc1)c1ccccc1,34.3,0.0209,10.9,2.3,-0.632
CCCNC(=O)CN(C)S(=O)(=O)c1ccc(F)cc1,-11.0,1.1,63.8*,-25.8,1.07
CCOc1ccccc1NC(=O)COC(=O)c1cc[n+]([O-])cc1,15.1,0.192,·,·,·
CN(C)CCn1c(=S)[nH]c2ccccc2c1=O,-25.2,0.169,0.4,-0.3,-1.09
Cn1cccc1Cc1nnc(SCC(=O)NCC2CCCO2)n1-c1ccc(F)cc1 (stereo not drawn),7.8,·,-3.4,4.1,·
COc1ccc(C2NC(=S)N(c3ccccc3)C(C)=C2C(=O)Nc2ccccc2)cc1 (stereo not drawn),-16.2,·,100.2*,9.0,0.305
COc1cccc(NC(=O)CSc2nc3c(c(-c4ccco4)c2C#N)CCCC3)c1,-7.2,0.000606,-6.9,75.7*,·
Cc1cccc(N(C)C(=O)c2cc3cc4ccc(C)cc4nc3o2)c1,2.5,·,13.7,6.9,·
SMILES,m-calpain inh,KCC2 mod,Lmaj promast,WT yeast gro inh,ROMK mod
COc1ccc(NC(=O)c2nc(C)n(-c3ccc([N+](=O)[O-])cc3)n2)cc1,12.8,0.155,15.9,6.9,0.774
CN(C)CC1CCCCC1OC(=O)c1ccc(Cl)cc1 (stereo not drawn),8.7,-0.0133,57.2*,25.2,·
CC(=O)Oc1cc2cccc(OC(C)=O)c(=O)c2c(OC(C)=O)c1OC(C)=O,18.7,-0.617,-11.7,24.6,-1.55
CC(=O)Nc1ccc(OS(=O)(=O)c2ccc(C(C)(C)C)cc2)cc1,-19.9,-0.35,5.1,-2.0,-0.687
Cc1ccc(S(=O)(=O)NC2=C(N3CCN(c4ccccc4F)CC3)C(=O)c3ccccc3C2=O)cc1,-12.3,·,96.2*,54.4,·
C/C(=N\NS(=O)(=O)c1ccccc1)c1cc(Cl)cc(Cl)c1O,-52.2,-3.81,-5.2,3.6,1.69
CCN(CC)c1ccc(C(=O)NNC(=O)CCl)cc1,69.4*,0.425,16.5,-5.1,-0.358
O=C(NCc1ccco1)c1ccc(Cn2cc([N+](=O)[O-])cn2)o1,-17.1,1.4,-4.5,-9.9,-0.102
COc1ccc2c(c1)C(C)=CC(C)(C)N2S(=O)(=O)c1ccc(C)cc1,13.7,-1.45,97.7*,45.2,0.158
CCOC(=O)c1c(C)oc2c1c(C(c1ccncc1)N1CCOCC1)c(O)c1ccccc12 (stereo not drawn),-112.8,·,72.7*,32.5,·
COc1cc2nc(NC(=O)c3ccc(Cl)cc3)[nH]c(=O)c2cc1OC,-86.1,-0.381,60.0*,-21.3,·
COc1cccc(/C=N/NC(=O)c2ccc(=O)n(C)c2)c1O,-1.0,0.282,81.0*,19.7,-0.0172
CCOC(=O)c1cnc(SC)nc1Sc1ccccc1Cl,-2.9,-0.738,-4.0,67.2*,0.0917
Cc1noc(C(=O)NC2CCCCC2)c1Cl,-7.9,1.47,·,·,-0.00194
C/C(=N\NC(=O)c1ccc(CN2CCc3ccccc3C2)cc1)c1ccccc1O,-30.7,-2.28,-11.3,-18.4,0.869
Cc1cccc(Oc2nc(-c3ccncc3)nc3ccccc23)c1,31.5,-0.638,·,·,·
CCOc1ccc(CN2CCN(CC3=Cc4cccc(OC)c4OC3)CC2CCO)cc1 (stereo not drawn),-14.8,-0.0948,78.3*,6.0,-1.78
CCC1=C(OC(=O)N(CC)CC)N2C(=O)OC(=NCC(=O)OC)[C@]2(Cc2ccccc2)[C@H]2C1=CC[C@H]1C(=O)N(CC(=O)OC)C(=O)[C@H]12,-24.9,-0.143,·,·,·
O=C(C1CC(c2ccc(F)cc2)=NO1)N1CCN(Cc2ccccc2)CC1 (stereo not drawn),6.8,·,88.6*,13.9,·
CCSC1=N/C(=C\c2ccc(OC)cc2)C(=O)N1,27.1,-0.452,0.5,-9.6,·
CCC(C)N1CNc2c(c(=O)[nH]c(=S)n2-c2cccc(C)c2)C1 (stereo not drawn),-21.2,1.12,-2.7,-4.0,0.131
O=C(Nc1nnc(-c2ccc(Cl)cc2)o1)C1=COCCO1,26.6,9.45*,54.3*,17.0,-1.03
O=C1c2ccccc2C2=Nc3ccccc3SC(c3cccc(F)c3)C12 (stereo not drawn),-25.5,-0.689,88.8*,84.2*,0.339
Cc1ccc(C(=O)N/C(=C/c2cccs2)C(=O)NCCCn2ccnc2)cc1,27.4,0.943,-1.8,8.5,-0.096
Cc1noc(C)c1S(=O)(=O)N(CC(=O)Nc1ccc2c(c1)OCO2)c1ccc(C(C)C)cc1,-13.5,-0.305,10.4,-2.5,·
O=C(NC(=S)Nc1ccc(Br)cn1)c1cccnc1,2.0,2.64,·,·,·
CNC(=S)NC1CC2CCC(C1)N2Cc1ccccc1 (stereo not drawn),15.1,1.68,85.7*,8.1,-0.49
COc1cccc(/C(C#N)=C/c2c(-c3ccc(Cl)cc3)nc3c(C)cccn23)c1,-8.3,-0.123,67.2*,10.9,·
CC1(C(=O)OCc2cc(=O)n3cc(Br)ccc3n2)CC1(Cl)Cl (stereo not drawn),-16.2,-0.666,7.3,-3.4,·
